Measured values as given in PubChem BioAssay (NCI).
Compounds without any hit were thinned out: in the full panel of roughly 83,000, 20% have a hit.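 The endpoint reported here, percent growth, reads 100 for growth as untreated, 0 for no net growth and -100 for all cells dead.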 Active and inactive are the calls of the source. The calls were made as follows: active = growth percent below 10; inactive = the rest.

system: MDA-MB-468 breast; assay: NCI-60 one-dose screen, 48 h (100 = growth as untreated, 0 = no growth, -100 = all killed); conditions: 10 µM unless noted

| SMILES | growth |
| --- | --- |
| CCCCCN1C(=O)/C(=c2\sc3n(c2=O)C2C(NN=3)N(CC)C(=O)N2CC)c2cccc(C)c21 (stereo not given) | 34.5% (inactive) |
| CCCCCCCCn1ccc2cc(NC(=O)CN3CCN(c4nc(C)cc(Cl)n4)CC3)ccc21 | 92.8% (inactive) |
| COc1ccc(Oc2nc(Nc3ccc(N4CCOCC4)cc3)ncc2NC(=O)Nc2cc(OC)cc(OC)c2)cc1 | 25.3% (inactive) |
| O=C(Nc1nc2ccc(F)cc2s1)c1cc(-c2ccc(F)cc2)n2nc(-c3ccccc3)cc2n1 | 92% (inactive) |
| COc1cc2ccc(C(C)=O)cc2cc1OC | 106% (inactive) |
| Cc1nnc2nc(N)[nH]n2c1=O | 108% (inactive) |
| CN1CCN(C(=S)S)CC1 | 119% (inactive) |
| COCC(N)=O | 101% (inactive) |
| COc1cc2c3c(n([C@H]4CCOC4)c(=O)c2cc1OC)-c1cc2c(cc1C3=O)OCO2 | 31.3% (inactive) |
| N#CC1C=CN(CC(N)=O)c2ccc3cccnc3c21 (stereo not given) | 96.2% (inactive) |
| C[C@@H]1C[C@H]2C(=O)O[C@@H](C)[C@H](NC(=O)[C@H](Cc3cc(F)cc(F)c3)NC(=O)Nc3ccc(C4CC4)cc3F)C(=O)N3CCC[C@H]3C(=O)N3CCCC[C@H]3C(=O)N[C@@H](C)C(=O)N2C1 | -16.1% (active) |
| O=C(N/N=C/c1ccc2c(c1)OCO2)c1cnn2c1NC(c1ccccc1)C2 (stereo not given) | 22.4% (inactive) |
| Cc1ccc(N=Nc2ccccc2)cc1 | 95.2% (inactive) |
| COc1ccc(/C=C2\N=C(c3cccnc3)N(c3ccccc3)NC2=O)cc1 | 94.1% (inactive) |
| Cc1ccc(Cc2cnc(NC(=O)/C(C#N)=C/c3ccc(-c4ccc(Cl)cc4)o3)s2)cc1 | 83.1% (inactive) |
| NC(=O)c1cc2c3ccccc3ccn2c1-c1ccccc1 | 17.5% (inactive) |
| CN(C)c1ccc(/C=C2\Cc3c(F)ccc(Br)c3C2=O)cc1 | -29.4% (active) |
| O=C(NCc1cn(Cc2cccc(Oc3ccccc3)c2)nn1)c1cccnc1Nc1ccc(F)cc1 | 33.5% (inactive) |
| Nc1c(C(=O)Nc2ccccc2F)sc2nc3c(cc12)C(=O)CCC3 | -15.2% (active) |
| O=C1Nc2cc(-c3cccc([N+](=O)[O-])c3)ccc2/C1=C/c1ccc[nH]1 | -7.17% (active) |

| SMILES | growth |
| --- | --- |
| CN1CCCNc2c(c(=O)c2=O)NCCCN(C)CCCNc2c(c(=O)c2=O)NCCCN(C)CCCNc2c(c(=O)c2=O)NCCCN(C)CCCNc2c(c(=O)c2=O)NCCCN(C)CCCNc2c(c(=O)c2=O)NCCCN(C)CCCNc2c(c(=O)c2=O)NCCCN(C)CCCNc2c(c(=O)c2=O)NCCC1 | 32.9% (inactive) |
| O=C(CN1CCCCC1)Nc1ccc2oc(=O)ccc2c1 | 107% (inactive) |
| CCN1C(=O)N(c2ccccc2)C2NC(=S)N(/N=C/C=C/c3ccccc3OC)C21 (stereo not given) | 2.35% (active) |
| COc1ccc2sc3c(NCCCNCCO)nc4ccccc4c3c(=O)c2c1 | 30.9% (inactive) |
| CCCCCCCCCCCCCC1=NCC[N+]1(CCO)Cc1ccccc1 (stereo not given) | -81.2% (active) |
| Cn1cc(-c2nonc2-c2c[nH]c3ccccc23)c2cc(Br)ccc21 | 59.5% (inactive) |
| CCOC(=O)c1cc(C(=O)c2cc(OC)c(OC)c(OC)c2)n2ncc3ccccc3c12 | 66% (inactive) |
| CN(Cc1ccccc1)Cc1ccccc1 | 92.1% (inactive) |
| Cn1c(SC(C(=O)Nc2ccc(F)cc2)c2ccccc2)nc2ccccc2c1=O (stereo not given) | 99.6% (inactive) |
| COc1c(N)c2c(c([N+](=O)[O-])c1OC)C(=O)OC2 | 107% (inactive) |
| Cc1cc(N=C2C=CC(=[N+](C)C)C=C2)c(N)cc1N | 39.6% (inactive) |
| N#C/C(=C\c1ccc(Br)cc1)n1nnc2ccc(F)cc21 | -9.09% (active) |
| CN1C(=O)C(C2=NN(C=O)C(c3ccc(F)cc3)C2)C(=O)N(C)C1=O (stereo not given) | 89.4% (inactive) |
| O=C1NC(=O)/C(=C\c2ccccc2)C2=C1CCCC2 | 95.3% (inactive) |
| Cn1cc(-c2csc(-c3c[nH]c4ccccc34)n2)c2cccnc21 | -22% (active) |
| Nc1cccc2c(=S)c3ccccc3[nH]c12 | 86.1% (inactive) |
| Cc1[nH]c2ccccc2c1/C=N/Nc1ncnc2sc3c(c12)CCN(CC(=O)OC(C)(C)C)C3 | 47.5% (inactive) |
| C=C1C(=O)O[C@H]2[C@H]1CC/C(COC(=O)NCc1ccc(Cn3c(=O)sn(-c4ccccc4)c3=O)cc1)=C\CC[C@@]1(C)O[C@@H]21 | -33.8% (active) |
| CCCCCCCCCCC(=O)CCCCCCCCCC | 107% (inactive) |
| CCC(O)c1ccc(Br)cc1NC(=O)c1cccc(Cl)c1 (stereo not given) | 4.57% (active) |
